The supplement of paper PMC11732987, “Enantioselective OTUD7B fragment discovery through chemoproteomics screening and high-throughput optimisation” (Communications Chemistry, 2025)

Tests used:
Test in all cases: log2 ratio of Biotin-Ahx-Ub-VS probe labelling (fragment/DMSO); higher = less target engagement (more negative = stronger competition), active = hit call of the paper (q ≤ 0.05, log2 ratio ≤ -1)
Conditions in all cases: compound concentration: 200 uM; treatment time: 3 h
USP34 = USP34 (UniProt Q70CQ2)
How it was run: (§1)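 HEK293T lysate in Tris/CHAPS/IGEPAL buffer with protease inhibitors (495 µg per sample) was given fragment at 200 µM or vehicle for 3 h, in triplicate. It then received Biotin-Ahx-Ub-VS at 0.5 µM final for 1 h. Labelled DUBs were NeutrAvidin-enriched, digested with LysC and trypsin, and run by diaPASEF LC-MS/MS. Values are average log2 fragment/vehicle ratios by unpaired t-test on global-median-normalised Spectronaut quantities of proteins with ≥2 unique peptides.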

USP36 = biological target: T1, USP36 (UniProt Q9P275)
T1 sequence (whole entry): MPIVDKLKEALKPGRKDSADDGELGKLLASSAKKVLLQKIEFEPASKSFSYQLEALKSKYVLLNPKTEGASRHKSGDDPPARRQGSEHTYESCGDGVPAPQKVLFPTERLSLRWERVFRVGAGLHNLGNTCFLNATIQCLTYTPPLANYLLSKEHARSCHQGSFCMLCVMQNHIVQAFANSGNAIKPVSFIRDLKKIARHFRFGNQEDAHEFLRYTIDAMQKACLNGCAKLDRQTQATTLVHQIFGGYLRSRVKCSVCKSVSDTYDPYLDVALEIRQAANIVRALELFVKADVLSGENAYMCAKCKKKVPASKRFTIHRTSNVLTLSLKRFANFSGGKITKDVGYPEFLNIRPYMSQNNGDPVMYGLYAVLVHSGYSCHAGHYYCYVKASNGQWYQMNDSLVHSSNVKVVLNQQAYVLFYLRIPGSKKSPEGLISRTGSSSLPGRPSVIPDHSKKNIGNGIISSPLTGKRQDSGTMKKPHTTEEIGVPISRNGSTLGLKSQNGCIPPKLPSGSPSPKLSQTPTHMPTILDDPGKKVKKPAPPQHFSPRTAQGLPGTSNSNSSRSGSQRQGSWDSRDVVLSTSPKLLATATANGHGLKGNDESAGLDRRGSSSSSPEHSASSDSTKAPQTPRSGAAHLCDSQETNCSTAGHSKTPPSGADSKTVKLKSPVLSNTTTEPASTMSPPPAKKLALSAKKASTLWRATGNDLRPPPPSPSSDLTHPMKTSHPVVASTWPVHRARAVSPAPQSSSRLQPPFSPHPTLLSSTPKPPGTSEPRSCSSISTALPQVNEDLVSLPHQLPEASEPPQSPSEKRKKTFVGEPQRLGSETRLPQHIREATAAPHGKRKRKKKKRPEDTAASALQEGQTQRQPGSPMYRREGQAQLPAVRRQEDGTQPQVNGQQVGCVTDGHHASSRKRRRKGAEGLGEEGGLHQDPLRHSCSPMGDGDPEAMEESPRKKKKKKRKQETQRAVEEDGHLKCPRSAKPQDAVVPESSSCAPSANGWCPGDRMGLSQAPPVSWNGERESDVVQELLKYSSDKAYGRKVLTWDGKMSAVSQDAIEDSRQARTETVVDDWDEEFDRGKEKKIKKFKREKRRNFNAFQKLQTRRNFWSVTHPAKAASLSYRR
How it was run: as §1

USP38 = biological target: T2, USP38 (UniProt Q8NB14)
T2 sequence (whole entry): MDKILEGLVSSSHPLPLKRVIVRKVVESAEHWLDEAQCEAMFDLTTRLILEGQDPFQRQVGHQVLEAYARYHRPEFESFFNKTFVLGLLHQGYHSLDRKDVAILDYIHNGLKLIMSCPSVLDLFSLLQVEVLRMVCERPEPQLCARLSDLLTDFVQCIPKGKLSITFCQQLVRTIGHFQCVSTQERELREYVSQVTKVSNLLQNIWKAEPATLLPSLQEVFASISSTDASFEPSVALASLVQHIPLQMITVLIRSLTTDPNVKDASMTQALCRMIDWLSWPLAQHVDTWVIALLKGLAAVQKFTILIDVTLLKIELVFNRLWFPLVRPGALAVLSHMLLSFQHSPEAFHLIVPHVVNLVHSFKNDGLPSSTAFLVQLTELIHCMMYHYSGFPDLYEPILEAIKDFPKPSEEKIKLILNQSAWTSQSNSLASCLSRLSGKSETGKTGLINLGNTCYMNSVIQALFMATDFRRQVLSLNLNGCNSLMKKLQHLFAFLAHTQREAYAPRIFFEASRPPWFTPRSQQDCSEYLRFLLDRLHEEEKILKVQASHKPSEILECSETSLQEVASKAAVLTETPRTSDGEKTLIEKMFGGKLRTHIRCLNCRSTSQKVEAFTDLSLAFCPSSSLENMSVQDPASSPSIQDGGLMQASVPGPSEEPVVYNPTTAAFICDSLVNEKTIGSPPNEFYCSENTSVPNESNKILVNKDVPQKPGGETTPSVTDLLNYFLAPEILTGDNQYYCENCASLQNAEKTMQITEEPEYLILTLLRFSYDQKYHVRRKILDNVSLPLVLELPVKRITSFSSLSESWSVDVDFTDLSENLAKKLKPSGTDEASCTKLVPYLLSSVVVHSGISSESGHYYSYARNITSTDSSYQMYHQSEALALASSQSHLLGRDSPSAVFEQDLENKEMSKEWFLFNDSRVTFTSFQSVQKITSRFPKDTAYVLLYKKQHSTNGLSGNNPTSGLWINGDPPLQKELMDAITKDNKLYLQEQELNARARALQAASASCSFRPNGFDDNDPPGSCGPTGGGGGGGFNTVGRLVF
How it was run: as §1

USP39 = biological target: T3, USP39 (UniProt Q53GS9)
T3 sequence (whole entry): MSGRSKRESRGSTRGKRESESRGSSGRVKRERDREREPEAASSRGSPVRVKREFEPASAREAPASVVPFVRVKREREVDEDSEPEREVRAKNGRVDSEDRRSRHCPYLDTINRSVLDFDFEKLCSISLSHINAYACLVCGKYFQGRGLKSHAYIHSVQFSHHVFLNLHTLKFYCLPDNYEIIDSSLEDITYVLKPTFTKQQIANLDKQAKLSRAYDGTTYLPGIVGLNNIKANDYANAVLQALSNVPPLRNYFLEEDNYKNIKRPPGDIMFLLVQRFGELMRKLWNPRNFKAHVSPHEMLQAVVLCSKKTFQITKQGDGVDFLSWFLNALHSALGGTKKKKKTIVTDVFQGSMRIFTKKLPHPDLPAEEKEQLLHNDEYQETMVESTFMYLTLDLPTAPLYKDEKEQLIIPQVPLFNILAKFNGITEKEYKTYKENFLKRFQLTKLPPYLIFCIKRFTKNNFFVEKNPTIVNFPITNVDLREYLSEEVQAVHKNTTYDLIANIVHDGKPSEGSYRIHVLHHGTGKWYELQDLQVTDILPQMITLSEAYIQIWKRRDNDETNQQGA
How it was run: as §1

USP4 = biological target: T4, USP4 (UniProt Q13107)
T4 sequence (whole entry): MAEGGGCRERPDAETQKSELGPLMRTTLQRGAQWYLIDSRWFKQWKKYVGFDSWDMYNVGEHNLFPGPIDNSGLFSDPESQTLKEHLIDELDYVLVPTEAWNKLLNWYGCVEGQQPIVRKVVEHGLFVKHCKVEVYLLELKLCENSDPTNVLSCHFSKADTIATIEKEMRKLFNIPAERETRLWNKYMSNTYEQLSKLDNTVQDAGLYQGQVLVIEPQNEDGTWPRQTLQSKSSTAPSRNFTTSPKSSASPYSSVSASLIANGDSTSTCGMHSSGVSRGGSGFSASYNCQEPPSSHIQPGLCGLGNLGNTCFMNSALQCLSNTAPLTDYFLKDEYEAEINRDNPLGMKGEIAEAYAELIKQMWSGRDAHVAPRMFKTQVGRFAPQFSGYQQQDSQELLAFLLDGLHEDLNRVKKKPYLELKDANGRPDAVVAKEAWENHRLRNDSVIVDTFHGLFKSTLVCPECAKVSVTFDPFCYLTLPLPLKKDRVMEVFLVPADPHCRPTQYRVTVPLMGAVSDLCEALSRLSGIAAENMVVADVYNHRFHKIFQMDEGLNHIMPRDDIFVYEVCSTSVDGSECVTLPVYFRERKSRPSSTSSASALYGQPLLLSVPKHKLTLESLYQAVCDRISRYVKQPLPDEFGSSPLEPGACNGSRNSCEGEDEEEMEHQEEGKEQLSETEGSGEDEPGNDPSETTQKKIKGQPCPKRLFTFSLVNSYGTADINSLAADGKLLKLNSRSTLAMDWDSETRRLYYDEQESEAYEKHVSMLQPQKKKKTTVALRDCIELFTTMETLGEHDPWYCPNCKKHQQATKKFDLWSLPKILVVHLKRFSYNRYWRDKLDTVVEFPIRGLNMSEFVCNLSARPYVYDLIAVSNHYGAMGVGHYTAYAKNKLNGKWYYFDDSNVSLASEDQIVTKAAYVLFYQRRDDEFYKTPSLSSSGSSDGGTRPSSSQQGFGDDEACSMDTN
How it was run: as §1

Measured: log2 ratio of Biotin-Ahx-Ub-VS probe labelling

Chain of USP34 (Q70CQ2 whole entry, the tested form may be a part): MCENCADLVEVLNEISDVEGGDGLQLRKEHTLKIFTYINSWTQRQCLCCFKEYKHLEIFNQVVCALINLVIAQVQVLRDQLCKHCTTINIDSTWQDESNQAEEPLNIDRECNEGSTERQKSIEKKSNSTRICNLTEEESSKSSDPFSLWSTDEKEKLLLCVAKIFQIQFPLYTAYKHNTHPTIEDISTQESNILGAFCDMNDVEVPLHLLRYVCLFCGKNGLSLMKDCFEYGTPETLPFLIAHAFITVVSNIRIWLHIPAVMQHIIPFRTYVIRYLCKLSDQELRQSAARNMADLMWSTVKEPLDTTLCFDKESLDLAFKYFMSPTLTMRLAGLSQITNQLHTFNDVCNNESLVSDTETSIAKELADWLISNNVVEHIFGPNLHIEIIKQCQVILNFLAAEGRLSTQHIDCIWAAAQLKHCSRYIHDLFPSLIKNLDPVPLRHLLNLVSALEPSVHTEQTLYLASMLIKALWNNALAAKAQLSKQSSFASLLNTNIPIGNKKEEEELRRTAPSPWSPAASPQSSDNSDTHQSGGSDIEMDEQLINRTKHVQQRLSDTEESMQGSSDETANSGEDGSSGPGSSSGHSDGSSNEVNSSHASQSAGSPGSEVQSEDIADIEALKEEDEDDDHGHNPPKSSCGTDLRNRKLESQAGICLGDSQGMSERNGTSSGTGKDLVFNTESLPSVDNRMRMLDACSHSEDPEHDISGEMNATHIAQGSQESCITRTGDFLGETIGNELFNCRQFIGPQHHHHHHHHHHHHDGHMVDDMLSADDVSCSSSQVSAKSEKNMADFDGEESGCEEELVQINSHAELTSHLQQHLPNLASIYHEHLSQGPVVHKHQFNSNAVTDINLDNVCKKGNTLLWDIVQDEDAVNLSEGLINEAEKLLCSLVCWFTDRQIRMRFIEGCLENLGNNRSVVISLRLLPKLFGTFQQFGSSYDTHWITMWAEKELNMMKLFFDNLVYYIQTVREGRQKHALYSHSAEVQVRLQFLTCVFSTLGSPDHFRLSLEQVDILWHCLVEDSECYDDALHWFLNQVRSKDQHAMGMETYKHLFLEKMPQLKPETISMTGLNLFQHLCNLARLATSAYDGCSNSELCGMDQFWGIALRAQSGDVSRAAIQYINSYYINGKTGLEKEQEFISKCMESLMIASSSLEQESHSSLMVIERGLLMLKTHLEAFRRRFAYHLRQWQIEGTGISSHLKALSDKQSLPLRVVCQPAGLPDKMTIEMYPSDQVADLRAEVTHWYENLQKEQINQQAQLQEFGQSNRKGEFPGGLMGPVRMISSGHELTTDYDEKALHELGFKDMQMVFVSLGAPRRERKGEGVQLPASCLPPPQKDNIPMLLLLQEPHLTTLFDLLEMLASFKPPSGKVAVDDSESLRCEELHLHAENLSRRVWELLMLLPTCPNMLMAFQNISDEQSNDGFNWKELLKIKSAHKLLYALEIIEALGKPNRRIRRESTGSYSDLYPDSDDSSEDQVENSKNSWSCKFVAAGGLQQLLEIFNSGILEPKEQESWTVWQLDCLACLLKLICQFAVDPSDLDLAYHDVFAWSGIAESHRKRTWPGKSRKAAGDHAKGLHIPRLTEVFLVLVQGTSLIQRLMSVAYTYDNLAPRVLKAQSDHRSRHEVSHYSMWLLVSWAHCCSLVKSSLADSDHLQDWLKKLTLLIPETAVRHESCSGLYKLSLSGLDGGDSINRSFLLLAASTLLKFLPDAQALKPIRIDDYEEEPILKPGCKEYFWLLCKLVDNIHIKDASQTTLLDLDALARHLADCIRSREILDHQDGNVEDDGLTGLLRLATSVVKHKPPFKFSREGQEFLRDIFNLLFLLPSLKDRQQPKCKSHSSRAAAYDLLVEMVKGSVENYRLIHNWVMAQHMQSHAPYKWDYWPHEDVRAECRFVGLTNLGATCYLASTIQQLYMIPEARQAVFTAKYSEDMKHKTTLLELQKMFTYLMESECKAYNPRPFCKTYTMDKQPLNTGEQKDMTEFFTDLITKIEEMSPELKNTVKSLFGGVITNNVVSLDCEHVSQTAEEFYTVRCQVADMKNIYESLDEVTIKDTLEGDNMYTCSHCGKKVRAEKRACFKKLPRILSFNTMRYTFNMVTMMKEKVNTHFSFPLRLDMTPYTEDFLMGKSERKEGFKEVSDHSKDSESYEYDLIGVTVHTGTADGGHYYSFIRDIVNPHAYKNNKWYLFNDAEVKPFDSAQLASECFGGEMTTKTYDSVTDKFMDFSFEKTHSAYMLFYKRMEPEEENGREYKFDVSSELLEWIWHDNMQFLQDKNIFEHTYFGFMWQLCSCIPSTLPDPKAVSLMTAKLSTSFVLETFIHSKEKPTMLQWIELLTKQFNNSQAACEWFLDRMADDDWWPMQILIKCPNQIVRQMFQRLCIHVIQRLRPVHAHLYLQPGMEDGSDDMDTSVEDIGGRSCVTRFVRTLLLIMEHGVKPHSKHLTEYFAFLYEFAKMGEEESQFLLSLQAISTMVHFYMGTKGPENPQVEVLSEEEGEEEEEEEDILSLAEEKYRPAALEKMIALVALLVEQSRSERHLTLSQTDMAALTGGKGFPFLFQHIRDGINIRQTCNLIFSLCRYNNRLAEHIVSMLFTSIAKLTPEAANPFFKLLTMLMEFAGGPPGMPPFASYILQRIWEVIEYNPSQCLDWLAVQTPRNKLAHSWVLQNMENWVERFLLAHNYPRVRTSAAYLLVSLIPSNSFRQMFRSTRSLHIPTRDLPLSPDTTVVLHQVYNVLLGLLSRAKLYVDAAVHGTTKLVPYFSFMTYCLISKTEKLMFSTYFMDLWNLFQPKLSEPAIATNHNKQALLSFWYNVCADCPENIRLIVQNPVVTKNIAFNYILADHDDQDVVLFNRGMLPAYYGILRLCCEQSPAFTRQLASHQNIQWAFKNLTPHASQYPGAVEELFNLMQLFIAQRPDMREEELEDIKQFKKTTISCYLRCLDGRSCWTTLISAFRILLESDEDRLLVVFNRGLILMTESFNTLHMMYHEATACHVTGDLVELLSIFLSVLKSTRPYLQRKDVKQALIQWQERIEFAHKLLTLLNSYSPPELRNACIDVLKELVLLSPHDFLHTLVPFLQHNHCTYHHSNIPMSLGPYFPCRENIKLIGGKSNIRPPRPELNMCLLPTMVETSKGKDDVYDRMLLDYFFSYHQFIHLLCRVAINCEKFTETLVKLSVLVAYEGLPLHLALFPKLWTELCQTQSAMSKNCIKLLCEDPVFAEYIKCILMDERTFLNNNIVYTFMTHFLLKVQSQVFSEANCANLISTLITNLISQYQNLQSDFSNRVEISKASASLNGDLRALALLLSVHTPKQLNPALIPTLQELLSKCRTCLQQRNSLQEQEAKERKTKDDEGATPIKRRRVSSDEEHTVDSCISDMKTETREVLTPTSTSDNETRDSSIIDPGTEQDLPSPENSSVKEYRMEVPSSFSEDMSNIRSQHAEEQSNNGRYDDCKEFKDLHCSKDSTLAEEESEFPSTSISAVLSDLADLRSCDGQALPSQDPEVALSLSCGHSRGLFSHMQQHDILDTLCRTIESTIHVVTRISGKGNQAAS

N#Cc1ccc(Cl)cc1NC(=O)CCl
inactive: USP34 -0.22 | USP36 0.137 | USP38 -0.0529 | USP39 -0.0922 | USP4 -0.0565
